DAX1 inh-1 = DAX1 (NR0B1) inhibitors on StAR promoter, primary screen, cell-based, luminescence, SF-1 (NR5A1), full-length DAX-1; AID 652010, 2013; inhibition, % at 6.8 µM; HEK293T StAR-luciferase reporter, SF-1/DAX-1 repression relief; 370,000 tested, 1.1% active;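 active = inhibition above the mean over all tested compounds plus 3 SD, cut at about 3.6% in these data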;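 note: 0% = DAX-1 cells with DMSO and 100% = cells lacking DAX-1 with DMSO; higher inhibition means more luminescence from relief of DAX-1 repression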
DAX1 inh-2 = DAX1 (NR0B1) inhibitors, primary screen, cell-based, HEK293, Gal4-DAX1, luciferase luminescence; HEK293 Gal4-DAX1 luciferase reporter; Nuclear receptor subfamily 0 group B member 1 (Homo sapiens), P51843; inhibition, % at 6.75 µM; AID 504766, 2011; 340,000 tested, 0.99% active;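 active = inhibition above the mean over all tested compounds plus 3 SD, cut at about 4.2% in these data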;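 note: 0% = DAX1-transfected cells with DMSO and 100% = empty-vector control cells with DMSO; inhibition shows as a rise in luminescence from relieved DAX1 repression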
Target sequence (P51843 207-470 limits assumed): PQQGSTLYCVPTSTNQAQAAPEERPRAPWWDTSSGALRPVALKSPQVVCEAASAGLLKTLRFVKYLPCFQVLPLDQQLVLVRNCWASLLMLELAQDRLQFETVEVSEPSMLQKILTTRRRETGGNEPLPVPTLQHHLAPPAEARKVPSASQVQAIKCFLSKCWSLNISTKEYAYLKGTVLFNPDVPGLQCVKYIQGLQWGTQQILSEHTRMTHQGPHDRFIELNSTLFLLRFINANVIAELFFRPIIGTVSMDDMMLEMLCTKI
hcDAF-12 act = H. contortus DAF-12 nuclear receptor activators, primary screen, cell-based, luminescence, HEK293, lit1-tk-luc reporter. HEK293 hcDAF-12 lit1-tk-luc reporter; 0% DMSO, 100% Δ7-dafachronic acid. activation, % at 6.8 µM. 370,000 tested, 1.4% active;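 active = activation above the mean of all tested compounds plus 3 SD, cut at about 5.5% in these data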;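 note: 100% = response to 3 µM Δ7-dafachronic acid high control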
ssDAF12 agonist = S. stercoralis DAF-12 nuclear receptor activators, primary screen, cell-based, luminescence, HEK293, GRIP1 co-expression, lit1-tk-luc; 370,000 tested, 1% active; Nuclear hormone receptor DAF-12 (Strongyloides stercoralis); activation, % at 6.8 µM; HEK293 ssDAF-12/GRIP1 lit1-tk-luc reporter; % of 3 µM dafachronic acid response;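 active = activation above the mean over all tested compounds plus 3 SD, cut at about 0.9% in these data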;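 note: 0% = DMSO-only wells and 100% = 3 µM delta7-dafachronic acid wells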
hgDAF12 agonist = H. glycines DAF-12 receptor agonists, primary screen, cell-based, luminescence, HEK293, GAL4 fusion, UAS-luciferase. Nuclear hormone receptor DAF-12 (Heterodera glycines), GAL4 fusion. HEK293 GAL4-hgDAF12 UAS-luciferase reporter, agonist luminescence; normalized to butyrate control. activation, % at 6.8 µM. 370,000 tested, 1.8% active;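 active = activation above a cutoff set at the mean of all screened compounds plus 3 SD, cut at about 10% in these data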;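 note: 0% = DMSO wells and 100% = sodium butyrate wells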
* hit, by the source's call; · = no result shown. Shown are actives, neighbours in structure and some others; about 4.1% of the full set was active somewhere.

SMILES | DAX1 inh-1 | DAX1 inh-2 | hcDAF-12 act | ssDAF12 agonist | hgDAF12 agonist
Cc1[nH]c2ccccc2c1CC(=O)Nc1ccc(N(C)c2cccnc2)c(-c2ccc(F)c(F)c2)c1 | -2 | · | 3 | 0 | 6
Cc1ccc(S(=O)(=O)[N-]c2nc3ccccc3nc2-n2cc[n+](CCC(C)C)c2)cc1 | 1 | 1 | 2 | 0 | 0
CC(c1nc2ccccc2[nH]1)N(C(=O)C1=NNC(=O)CC1)c1ccccc1 (centres undefined) | 2 | · | 4 | 1.4* | 1
Clc1cccc(Cc2c(-c3cccc(Cl)c3)nc3c4ccccc4ccn23)c1 | 1 | · | 4 | 1.1* | 3
COc1cccc(OC)c1C(=O)NC(=S)Nc1ccc2c(c1)Cc1ccccc1-2 | 1 | 1 | 4 | 0 | 0
CCc1nc2ccc(C(=O)NCc3ccc(OC)cc3)cn2c1N(CCC(C)C)CCN(C)C | 1 | · | 2 | 1.2* | 1
COC(=O)c1ccccc1NC(=O)c1sc(Cl)nc1C | -1 | 0 | 0 | -1 | -2
c1ccc2c(c1)NC1(CCCCC1)n1c-2nc2ccccc21 | 2 | 1 | 4 | -1 | 11*
COc1ccc(Cl)cc1-c1nc(SCC(=O)NC(C)C)n[nH]1 | 0 | -1 | -2 | -2 | -2
CC(=O)Nc1ccc(C(=O)Nc2ccc3c(c2)OCCO3)cc1 | 0 | -1 | -1 | -1 | 0
COCCNC(=O)c1cn(C)c2ccc(S(=O)(=O)N(C)C3CCCCC3)cc2c1=O | 0 | 6.5* | -1 | -1 | -2
CC1NC(=O)c2cc3ccccc3cc2-n2c1nc1ccc(F)cc1c2=O (centres undefined) | 0 | 1 | 6.2* | 0 | 2
c1ccc(CCSc2nnc(-c3cccnc3)n2Cc2ccccc2)cc1 | 0 | · | 0 | -1 | -1
CCCCOCCCNC(=O)C[C@H]1C(=O)N(CCCOC)C2=CCCCC[C@]21C(=O)OC | 0 | · | 1 | 0 | 0
O=c1c2ccccc2nc2n1CCC2 | 0 | 2 | 0 | -2 | 2
CC(/C=N\NC(=O)CSc1nnc(-c2ccc(Br)cc2)n1-c1ccccc1)=C\c1ccco1 | -3 | · | -1 | -1 | 2
CCn1cc(Br)c(C(=O)Nc2ccc(Cl)cc2Cl)n1 | 0 | 0 | 1 | 1.0* | 1
COc1ccc(-c2cc3c(=O)n(CC(=O)NCCCN4CCC(N5CCCCC5)CC4)nc(C)n3n2)cc1 | 4.5* | 1 | 0 | -1 | 1
Cc1ccccc1-n1nc2c(c1NC(=O)c1ccc(S(=O)(=O)N(C)C)cc1)CSC2 | 1 | 0 | 5.9* | -1 | -2
Cc1cc([N+](=O)[O-])ccc1N=Nc1c(N)[nH]n(-c2ccccc2)c1=O | 1 | 0 | 2 | 1 | -2
CC(C)(C)c1ccc(C(=O)N2CCCC2)s1 | 1 | 5.8* | 0 | 0 | 2
CCC(CO)Nc1cccc2c1S(=O)(=O)N(Cc1cn(Cc3cccc(C(F)(F)F)c3)nn1)Cc1ccccc1O2 (centres undefined) | -1 | · | -1 | -1 | -1
Cc1cccc(NS(=O)(=O)c2c(C(=O)N3CCOCC3)c(C)n(C)c2C)c1C | 0 | 0 | 0 | -1 | 0
O=C(N=Nc1c(O)n(Cc2ccccc2)c2ccccc12)c1ccc(O)cc1 | 3.6* | 1 | 6.0* | 0 | 8
CC(=O)NC(Cc1ccc2c(c1)OCO2)C(=O)N1CCCC1 (centres undefined) | 0 | · | -1 | -1 | 1
SMILES | DAX1 inh-1 | DAX1 inh-2 | hcDAF-12 act | ssDAF12 agonist | hgDAF12 agonist
C[C@H]1[C@@H](NC(=O)C#Cc2ccccc2)CC[C@@]23CCCN2C(=O)CCC[C@@H]13 | · | · | -1 | -2 | -3
COc1ccc(C(=O)Nc2nnc(SCC(=O)NC3CC3)s2)cc1 | 1 | 2 | 0 | 0 | 11*
COc1ccc(CN(C(=O)c2ccco2)c2ccccc2)cc1 | 0 | 0 | 5.9* | -1 | 0
Cc1ccc(S(=O)(=O)N2CCC(C(=O)Nc3nnc(-c4ccc(F)cc4)s3)CC2)cc1 | 0 | 1 | 6.5* | -1 | 0
COc1ccccc1Cc1c(-c2ccc(F)cc2)nc2ccc(Br)cn12 | 0 | · | 3 | 1.3* | 8
COc1cc(C2C(C#N)=C(N)Oc3cc(O)ccc32)cc(OC)c1OC (centres undefined) | 0 | 0 | 0 | -1 | -1
CCc1cc2c(nc1CC)CCCN2S(=O)(=O)c1ccc(C)cc1 | -2 | · | -1 | -2 | -4
CCCc1nnc(SCC(=O)O)n1CC | 1 | 2 | 1 | -1 | -3
CC(C)c1ccc(NC(=O)C2CC3CCC2C3)cc1 (centres undefined) | 1 | 6.0* | 0 | -1 | 9
CC(CCN1CCC(C(O)(c2ccccc2)c2ccccc2)CC1)Oc1ccc(C#N)c(F)c1 (centres undefined) | -1 | · | 3 | -1 | 3
Cc1cc(C)nc(N2CCN(C(=O)CSc3nc4ccccc4nc3N3CC(C)OC(C)C3)CC2)n1 (centres undefined) | -1 | · | -3 | 0 | 3
COc1ccc(C(=O)NCc2ccc(OCCN(C)C)cc2)cc1OC | 1 | 0 | 5.6* | -2 | -4
COC(=O)c1c(N=CN(C)C)c(C#N)c2n1CCCC2 | -1 | 6.0* | -1 | -1 | -2
COCCCNC(=O)C[C@H]1C[C@@]2(C(=O)OC)C(=C[C@H](C(C)C)O[C@@H]2C2CC2)N(Cc2ccc(Cl)cc2Cl)C1=O | 0 | · | -2 | -1 | -3
O=[N+]([O-])c1cccc2ccc(/C=C/c3ccc(Cl)cc3)nc12 | 1 | 0 | 4 | 0 | 6
O=[N+]([O-])c1ccc(NN=Cc2ccc(O)cc2)nc1 | 2 | 6.0* | 4 | -1 | 13*
Cc1ccc(-c2cn(-c3ccccc3F)c(=S)[nH]2)cc1 | 1 | 4.4* | 3 | 1 | 11*
C/C(=N\NC(=O)c1c(Cl)cnn1C)c1ccc(NC(=O)c2ccc(Br)o2)cc1 | 6.3* | 0 | 1 | 0 | 8
C/C(=N\OC(=O)c1ccc(F)cc1)c1nccs1 | 0 | 1 | 2 | 1.1* | 2
O=C(NNC(=O)c1ccc2nc[nH]c2c1)c1ccccc1 | 0 | 0 | -1 | -2 | -1
Cc1ccc2nc(/N=C(\N)NC(=O)N3c4ccccc4Sc4ccccc43)nc(C)c2c1 | 0 | 0 | -3 | -2 | 0
O=C(Nc1ccccc1C(=O)O)c1ccc2ccccc2n1 | 2 | 0 | 5 | 0 | 6
